Test results: the supplement of paper PMC10981050
Structures can show the parent of a compound that is named as a salt.

What follows are compounds tested on OCI-AML2 (assay: cell viability relative to vehicle control; higher = less cytotoxic). Conditions: 10 µM; SRSF2 genotype: wt/wt.
Outline: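 CRISPR-edited mutant clones and isogenic wild-type clones from four leukaemia lines were screened against Selleck bioactive, kinase and epigenetic probe libraries, with identity-inconsistent compounds excluded. Each compound was acoustically dispensed at a single 10 µM dose into 384-well plates holding 2000 cells in 50 µL medium per well. After 48 h the supernatant was removed and CellTiter-Glo luminescence was read. Viability was expressed as percent of the on-plate vehicle control and analysed in Genedata Screener.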

SMILES	cell viability [%]
CCc1c(O)cc(O)c(C(=O)c2ccc(OCCN3CCOCC3)c(OC)c2)c1CC(=O)N(CCOC)CCOC	21.8
O=C(NCCS(=O)(=O)c1ccc(C(F)(F)F)cn1)c1ccc(Cl)cc1	102
Clc1ccc2c(c1)CCc1cccnc1C2=C1CCNCC1 [Desloratadine]	81.9
Cc1ccc(C(=O)O)c(O)c1 [4-Methylsalicylic acid]	95.5
CCC(=O)Nc1cccc(Oc2nc(Nc3ccc(N4CCN(C)CC4)cc3OC)ncc2Cl)c1	59.2
CN(N=O)C(=O)NC1C(O)OC(CO)C(O)C1O (stereo not given) [Streptozotocin (STZ)]	107
C=CS(=O)(=O)NC1CCN(C(=O)CNc2cc(I)c(Cl)cc2OC)CC1 [K-Ras(G12C) inhibitor 9]	30
CCCc1nn(C)c2c(=O)[nH]c(-c3cc(S(=O)(=O)N4CCN(C)CC4)ccc3OCC)nc12 [Sildenafil citrate]	109
CNC(=O)Nc1ccc(-c2nc(N3CC4CCC(C3)O4)c3cnn(C4CCC5(CC4)OCCO5)c3n2)cc1	28.7
CO/N=C(\C(=O)N[C@@H]1C(=O)N2C(C(=O)O)=C(CSc3nc(C)c(CC(=O)O)s3)CS[C@H]12)c1csc(N)n1 [Cefodizime Sodium]	107
COC(=O)C1=C(C)NC(C)=C(C(=O)OCCN2CCN(C(c3ccccc3)c3ccccc3)CC2)C1c1cccc([N+](=O)[O-])c1 (stereo not given) [Manidipine (Manyper)]	41
Cc1cccc(CC(=O)N2CCc3c2ccc(-c2cn(C)c4ncnc(N)c24)c3F)n1	73.8
CNC1CCCN(c2c(F)cc3c(=O)c(C(=O)O)cn(C4CC4)c3c2OC)C1 (stereo not given) [Balofloxacin]	94.3
Cc1ccc(S(=O)(=O)NC(=O)NN2CC3CCCC3C2)cc1 (stereo not given) [Gliclazide (Diamicron)]	101
CN1CC2c3ccccc3Oc3ccc(Cl)cc3C2C1 (stereo not given) [Asenapine maleate]	73.2
CC[C@H]1OC(=O)[C@H](C)[C@@H](O[C@H]2C[C@@](C)(OC)[C@@H](O)[C@H](C)O2)[C@H](C)[C@@H](O[C@@H]2O[C@H](C)C[C@H](N(C)C)[C@H]2O)[C@](C)(O)C[C@@H](C)/C(=N\OCOCCOC)[C@H](C)[C@@H](O)[C@]1(C)O [Roxithromycin (Roxl-150)]	105
CC(C)c1nc(CN(C)C(=O)N[C@H](C(=O)N[C@@H](Cc2ccccc2)C[C@H](O)[C@H](Cc2ccccc2)NC(=O)OCc2cncs2)C(C)C)cs1 [Ritonavir]	89.3
Nc1nccc(Oc2ccc3c(C(=O)Nc4cccc(C(F)(F)F)c4)cccc3c2)n1	106
N[C@@H](Cc1c[nH]c2ccc(O)cc12)C(=O)O [5-hydroxytryptophan (5-HTP)]	104
CCCOc1ccc2c(c1)CC[C@@H]1[C@@H]2CC[C@]2(C)[C@@H](OC)CC[C@@H]12 [Promestriene]	66.2

SMILES	cell viability [%]
CCOCCn1c(N2CCCN(C)CC2)nc2ccccc21 [Emedastine]	104
COc1cc2c(c(OC)c1OC)-c1c(cc3c(c1OC)OCO3)C[C@H](C)[C@](C)(O)[C@H]2OC(=O)c1ccccc1 [Schisantherin A]	102
COc1ccc2c(c1O)-c1c(O)c(OC)cc3c1[C@H](C2)[N+](C)(C)CC3 [Magnoflorine]	107
NCc1c[nH]c(=S)n1[C@H]1CCc2c(F)cc(F)cc2C1 [Nepicastat hydrochloride]	103
CC(=O)Nc1ccc(OC(=O)c2ccccc2OC(C)=O)cc1 [Benorylate]	108
CCC(=O)NC[C@@H]1C[C@H]1c1cccc2c1CCO2 [Tasimelteon]	99.3
COc1ncnc(NS(=O)(=O)c2ccc(N)cc2)c1OC [Sulfadoxine (Sulphadoxine)]	96.3
N[C@@H](Cc1cc(I)c(Oc2cc(I)c(O)c(I)c2)c(I)c1)C(=O)O [Levothyroxine sodium]	94.3
C=C(C)[C@@H]1CC[C@]2(C(=O)O)CC[C@]3(C)[C@H](CC[C@@H]4[C@@]5(C)CC[C@H](O)[C@@](C)(CO)[C@@H]5CC[C@]43C)[C@@H]12 [23-Hydroxybetulinic acid]	109
C[C@]12C=CC(=O)C=C1CC[C@H]1[C@@H]3C[C@@H](O)[C@](O)(C(=O)CO)[C@@]3(C)C[C@H](O)[C@@]12F [Triamcinolone (Aristocort)]	122
O=C(O)C1=CO[C@@H](O[C@@H]2O[C@H](CO)[C@@H](O)[C@H](O)[C@H]2O)[C@H]2[C@@H]1C=C[C@]2(O)CO [Monotropein]	103
Cn1ncc(Cl)c1-c1cc(C(=O)N[C@H](CN)Cc2cccc(F)c2)sc1Cl	48.6
Cc1ccc(OCC(O)C(C)NC(C)C)c2c1CCC2 (stereo not given)	99
CN1CCCN(C(=O)c2cccc(-c3ccc(/C=C4/C(=O)Nc5ccc(Cl)cc54)o3)c2)CC1	0.42
O=S(=O)(c1ccccc1)c1cnc2c(N3CCNCC3)cccc2c1	93.2
CCn1c2ccccc2c2cc(Nc3ccnc(NCCCN4CCOCC4)n3)ccc21	1.05
Cc1cn(-c2cc(NC(=O)c3ccc(C)c(Nc4nccc(-c5cnccn5)n4)c3)cc(C(F)(F)F)c2)cn1 [Radotinib]	104
CCCOc1ccc2[nH]c(NC(=O)OC)nc2c1 [Oxibendazole]	8.07
COCC1=C(C(=O)OC(C)OC(=O)OC(C)C)N2C(=O)[C@@H](NC(=O)/C(=N\OC)c3csc(N)n3)[C@H]2SC1 (stereo not given in full) [Cefpodoxime proxetil]	94.9
Oc1c(F)cc(-c2cnccc2-c2ccc(N3CCOCC3)cc2)cc1F	103
